High-throughput results as filed in PubChem.
Rows were chosen to be rich in hits. Some 3.5% of all compounds tested hit in one or more screens of this group.
GPR151 activ: activators of human GPR151. Q8TDV0. PathHunter beta-arrestin GPR151 cells, luminescence. activation, % at 11.2 µM. actives 1% (n = 650,000); in the data active means activation above about 4.9%;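 further: 0% = median of compound wells and 100% = cells with positive control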
MITF primary: human MITF inhibition, primary screen | O75030 | AlphaScreen MITF homodimerization, bead proximity signal | inhibition, % at 2.6 µM | actives 0.91% (n = 650,000); in the data active means inhibition above about 50%;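 further: 0% = vehicle wells with protein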
TEAD-YAP block: TEAD-YAP interaction inhibition. HEK-TIYL cells, TEAD-Gal4/YAP UAS-luciferase luminescence. inhibition, % at 9.12 µM. actives 1.4% (n = 640,000). AID 1259422; in the data active means inhibition above about 32%;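 further: 0% = median of test compound wells and 100% = reference inhibitor wells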
FBW7 activator: human FBW7 E3 ligase activation, primary screen; AlphaScreen FBW7–phospho-cyclin E peptide binding, activator screen; actives 0.13% (n = 650,000); Q969H0; AID 1259310; normalized activity (activation), % at 26.1 µM; in the data active means normalized activity above about 1.9%;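 further: purified mutant Fbw7 with reduced substrate affinity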
* marks the source's active call; other numbers are inactive results.

SMILES	GPR151 activ	MITF primary	TEAD-YAP block	FBW7 activator
Cc1cc(NC(=O)c2ccc3c(c2)OCO3)no1	-5	1	-12	0
COc1ccccc1C(=O)Nc1cccc(N2CCC(NCCc3cnccn3)CC2)c1	0	8	20	0
O=C(O)c1ccc2c(c1)C1C=CCC1C(c1ccncc1)N2 (stereo not given)	0	56*	-6	-2
Nc1ccc(-c2nc3ccccc3s2)c(Cl)c1	0	-2	-1	0
CC(=O)N/C(=N\c1nc(C)cc(C)n1)Nc1ccc2ccccc2c1	0	-5	52*	0
COc1ccc(CCNc2cc(-c3cccc(N)c3)nc(N)n2)cc1	1	13	35*	0
CCOc1ccc(N=Cc2sc3ccccc3c2O)cc1	-10	-9	88*	0
Cc1ccc(Cl)cc1NC(=O)c1ccc(N2CC3CC(C2)c2cccc(=O)n2C3)c(NC(=O)/C=C/c2ccccc2)c1 (stereo not given)	2	14	3	1
Cc1ccc(NC(=S)N(CCCN2CCCC2)Cc2cccs2)cc1Cl	-1	1	4	0
COc1cccc(C(=O)N2CCN(Cc3cccc4ccccc34)CC2)c1	1	33	1	0
Cc1cc(N2CCN(c3nc4ccccc4s3)CC2)n2ncnc2n1	1	-20	51*	0
O=C(Nc1ccc(Cl)cn1)c1ccc(C2CCCCC2)cc1	-1	18	40*	0
CN(Cc1ccccc1)S(=O)(=O)c1cc(C(=O)Nc2ccc(F)c(F)c2)ccc1F	4	-6	44*	0
COc1cccc(CSc2nncn3c2cc2occc23)c1	-1	14	-2	0
CC(=O)NC(c1ccc(C(C)C)cc1)c1ccc2cccnc2c1O (stereo not given)	3	24	83*	-1
CNc1c2ccccc2nc2ccccc12	0	-14	71*	0
Cc1cc(Nc2ccc(N3CCOCC3)cc2)nc(Nc2ccccn2)n1	3	8	12	0
c1ccc2[nH]c(CNc3nc(Nc4ccncc4)nc4c3ncn4C3CCCCC3)nc2c1	0	15	64*	0
Cc1ccc2nc(C)c(C(=O)NC(C)C)n2c1	-1	22	2	1.9*
Oc1c(C=NC2CCCCCC2)sc2ccccc12	-2	19	38*	-1
CC(=O)N(/C=C1/Sc2ccccc2C1=O)c1ccc(C)cc1	-3	12	59*	0
O=C(NC(=S)N1CCN(c2ccccc2F)CC1)c1ccc(Br)cc1	0	3	1	1
COCCCNc1nccn2c(-c3cccc(OC(F)(F)F)c3)cnc12	1	20	40*	-1
O=S(=O)(Nc1cccc(N2CCC(NCCc3ccco3)CC2)c1)c1ccc(F)cc1	1	61*	-9	1
Cc1c(S(=O)(=O)N(Cc2ccccc2)Cc2ccccc2)c(=O)n(C)c(=O)n1C	0	14	5	0
SMILES	GPR151 activ	MITF primary	TEAD-YAP block	FBW7 activator
COC(=O)C1=CN(Cc2ccc(OC)c(OC)c2)C=C(C(=O)OC)C1c1ccc(Br)cc1	-2	4	3	1.9*
N#CCCNc1cc(-c2ccc(F)cc2)nc(-c2cccnc2)n1	-2	1	5	0
O=C(NC1CC1)c1ccc2cncc(-c3ccsc3)c2n1	-2	11	71*	0
O=[N+]([O-])c1ccccc1NC(=S)N/N=C/c1ccc(O)c(O)c1O	1	57*	49*	-1
O=[N+]([O-])c1cc(S(=O)(=O)N/N=C/c2ccc(O)c(O)c2O)ccc1Cl	0	55*	2	0
Cn1nnnc1SCc1cnc(-c2ccccc2)s1	-1	10	-14	0
COc1ccccc1-c1nnc(SCC(=O)Nc2ccc(Br)cn2)o1	1	4	34*	0
Fc1ccccc1Nc1nc(NCc2ccccc2)c2ccccc2n1	3	-26	47*	0
COc1ccc(C(=O)On2c(-c3cccc(Cl)c3)nc3ccccc3c2=O)cc1Br	-1	-7	-3	0
O=S(=O)(c1ccccc1)N1CCC(O)(CSc2ccc(Cl)cc2)CC1	0	5	39*	0
COc1ccc(CN2CCN(CCOCCO)CC2)cc1	2	14	6	0
O=C1NC(c2ccc(F)cc2)C(C(=O)c2ccccc2)C(O)(C(F)(F)F)N1 (stereo not given)	0	1	-3	0
O=S(=O)(O)CCc1cc[n+](CC(O)CO)cc1 (stereo not given)	-1	8	6	2.8*
CC(=O)c1cccc(-c2nc(NCCO)c3ncn(C(C)C)c3n2)c1	2	16	55*	0
CC(C)N(C(=O)Cn1c(SCC(=O)N2CCOCC2)nc2ccccc21)C(C)C	0	3	6	0
CSc1ccc(CN2CCCC(C(=O)Nc3cccc(-n4cnnn4)c3)C2)cc1 (stereo not given)	-1	1	37*	0
C=C(C)c1cccc(C(C)(C)NC(=O)Nc2ccc(C(C)=O)cc2)c1	0	6	-1	0
Cc1c(NC(=O)c2ccccc2F)cccc1[N+](=O)[O-]	-1	8	-45	0
c1cc(-c2cnc3ccc(NCc4ccc5c(c4)OCO5)nn23)ccn1	0	9	47*	0
COc1ccc(CCNc2ncnc3c2oc2ccccc23)cc1OC	4	4	46*	0
CCc1ccc(NC(=O)COC(=O)C2CC(=O)N(c3ccc(OC)cc3)C2)cc1 (stereo not given)	2	9	4	0
Cc1cncc2cccc(NC3CCNC3)c12 (stereo not given)	0	8	69*	0
COc1cccc(S(=O)(=O)N(CC2CC2)C2CCN(Cc3ccncc3)CC2)c1	0	11	5	0
O=C(c1c(F)cccc1Cl)N(c1ccccc1)C1C=CS(=O)(=O)C1 (stereo not given)	1	-4	-11	0
COc1ccc(-c2csc(Nc3cccc(O)c3)n2)cc1	1	12	41*	0
CSc1sc(C)cc1C1C(C(=O)Nc2c(F)cccc2F)=C(C)NC2=C1C(=O)CC(c1ccccc1)C2 (stereo not given)	0	-8	2	0
COc1cccc(/C=C2\CN(C)C/C(=C\c3cccc(OC)c3OC)C2=O)c1OC	0	17	33*	0
COc1cc(OC)c(S(=O)(=O)Nc2ccc3c(c2)OCCO3)cc1NC(C)=O	0	3	35*	0
Cc1cnc(Nc2ccncn2)nc1NCc1cccc(C(F)(F)F)c1	0	-6	29	0
